Reference: article PMC5540273 (PLoS ONE, 2017)

System: LIMK2
Details: concentration: 1 μM, replicates: in singlicate; n = 1
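Note: KINOMEscan kinase panel screen.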

| SMILES | %Inh [%] |
| --- | --- |
| Cc1c(Cn2c3ccccc3n3c(=O)cc(N4CCOCC4)nc23)cccc1C(F)(F)F [GSK2306394] | 3 |
| Fc1ccc(-c2nc[nH]c2-c2ccncc2)cc1 [SB-217360] | 0 |
| COc1cccc(CNC(=O)NC2CCN(c3ccnc(Nc4ccc(F)cc4)n3)C2)c1 (stereo not shown) [GSK1379723] | 0 |
| Cc1ccccc1-c1cc(-c2c[nH]nc2-c2ccccn2)ccn1 [GW680061] | 0 |
| COC(=O)C(NC(=O)NC1CCN(c2ccnc(Nc3ccc(F)cc3)n2)C1)c1ccccc1 (stereo not shown) [GSK1379712] | 10 |
| O=C1NC(=O)C(c2ccc(Cl)cc2)=C1Nc1ccc(O)cc1 [SB-340867] | 0 |
| COc1cc2ncnc(Nc3cccc(Br)c3)c2cc1OC.Cl [GI230329] | 0 |
| COC(=O)c1cccc(NC(=O)NC2CCN(c3ccnc(Nc4ccc(F)cc4)n3)C2)c1 (stereo not shown) [GSK1379725] | 0 |
| COc1ccc2cc(-c3nc(-c4ccccc4C(C)C)[nH]c3-c3ccncc3)ccc2c1 [SB-660566] | 0 |
| CC(=O)c1c(C)c2cnc(Nc3ccc(N4CCNCC4)cn3)nc2n(C2CCCC2)c1=O | 99.5 |
| CCc1ccc(-c2ccc3c(c2)-c2n[nH]cc2S(=O)(=O)N3C)cc1 | 0 |
| CC(=O)c1c(C)c2cnc(Nc3ccn(C)n3)nc2n(C2CCCC2)c1=O | 0 |
| CC(C)c1cc(-c2ccc3c(N)n[nH]c3c2)nc(N)n1 [GSK2250882] | 0 |
| COc1ccc(Nc2nccc(N3CCC(NC(=O)C(C)c4ccc(Cl)cc4)CC3)n2)cc1 (stereo not shown) [GSK1379812] | 18 |
| Cc1ccc(NC(=O)c2ccc(Cl)cc2)cc1-c1ccc(C(=O)Nc2ccncc2)cc1 [GSK1398467] | 3 |
| Cl.Cl.Cl.N#Cc1ccc(CCNc2nccc(-c3cccc(CN4CCNCC4)c3)n2)cc1 [GSK2137462] | 38 |
| CCCCc1nn2ncccc2c1-c1ccnc(NC2CC2)n1 [GW684374] | 34 |
| COc1cccc(NC(=O)Nc2ccc(C)c(-c3ccc(C(=O)Nc4ccncc4)cc3)c2)c1 [GSK1398474] | 8 |
| Cc1ccc(-c2nc(Nc3ccncc3)c3ccccc3n2)s1 [GSK189015] | 7 |

| SMILES | %Inh [%] |
| --- | --- |
| CS(=O)(=O)CCNCc1nc(-c2ccc3ncnc(Nc4ccc(OCc5ccccc5)c(Cl)c4)c3c2)cs1.Cl [GW582764] | 0 |
| COC(=O)c1cccc(NC(=O)NC2CCN(c3ccnc(Nc4ccc(OC)cc4)n3)C2)c1 (stereo not shown) [GSK1379746] | 3 |
| CC[C@@H]1CO[C@H](C(=O)Nc2ccccc2)CN1c1cc(-c2ccc3c(N)n[nH]c3c2)nc(NC)n1 [GSK2376236] | 9 |
| CS(=O)(=O)Cc1ccc(Nc2nccc(-c3c(-c4cccc(NC(=O)C5CCCCC5)c4)nn4ncccc34)n2)cc1 [GSK350559] | 14 |
| CSc1ccc(-c2nc3n(c2-c2ccncc2)CCC3)cc1 [SKF-105561] | 0 |
| Cc1cnc(N)c(/C=C/c2cncc(C(=O)NCCc3ccc(Cl)cc3Cl)c2)c1.Cl [GSK190937] | 2 |
| CNC(=O)c1ccc(C)c(-n2c(C)cc(OCc3ccc(F)cc3F)c(Br)c2=O)c1 | 0 |
| CCn1c(-c2c(N)noc2C)nc2cnccc21 [SB-737856] | 100 |
| O=c1cc(N2CCOCC2)nc2n(Cc3ccccc3F)ccn12 [GSK2297428] | 1 |
| Fc1ccc(-c2nc3n(c2-c2ccncc2)CCS3)cc1 [GI98581] | 0 |
| Fc1ccc(-c2nn3cccc(F)c3c2-c2ccncc2)cc1 [GW475620] | 0 |
| COc1ccc(CSc2nnc(-c3ccc4nccn4c3)o2)cc1C(F)(F)F | 0 |
| CC(C)c1ccc(O)cc1Nc1ccnc2ccc(C(F)(F)F)cc12 [GW482059] | 0 |
| Cc1ccc(NC(=O)Nc2ccccc2F)cc1-c1ccc(C(=O)Nc2ccncc2)cc1 [GSK1398477] | 15 |
| Cc1ccc(NC(=O)Nc2ccc(Cl)cc2)cc1-c1ccc(C(=O)Nc2ccncc2)cc1 [GSK1398472] | 67 |
| Cc1c(Cn2c(C)c(C)n3c(=O)cc(N4CCOCC4)nc23)cccc1C(F)(F)F [GSK2328680] | 4 |
| O=C(Nc1n[nH]c2nc(-c3cccs3)c(Br)cc12)C1CC1 [SB-735297] | 0 |
| Cc1cccc2c(-c3ccncn3)c(-c3ccc(F)cc3)nn12 [GW515532] | 0 |
